# IEC-6 tox: IEC-6 cytotoxicity, counter-screen for KLF5 inhibitors; luminescence viability; inhibition, % at 5 µM; 0.78% of 290,000 active;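 further: 0% = plate median of test compound wells and 100% = cytotoxic reference compound wells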
# APP transl inh: APP translation inhibition | SH-SY5Y APP 5'UTR-luciferase reporter, luminescence | inhibition, % at 2 µM | 0.82% of 190,000 active | AID 1285;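 active means inhibition above a set limit, derived from the sample mean plus 3 SD, cut at about 45% in these data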
# aSyn 5UTR inh: MLPCN primary screen, SNCA 5' untranslated region; inhibition, % (tested at 7.5 µM); alpha-synuclein 5'UTR reporter, inhibitor activity; 0.82% of 300,000 active; in the data active means inhibition above about 60%;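 further: H4 neuroglioblastoma cells stably carrying SNCA 5'UTR luciferase fusion; 0% = DMSO wells and 100% = positive control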
# BaF3 parental: parental Ba/F3 viability inhibition as JAK2V617F counter-screen. 1.1% of 220,000 active. CellTiter-Glo ATP luminescence. inhibition, % at 5.6 µM;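 active means inhibition above a per-campaign cutoff, the mean inhibition of all tested compounds plus 3 SD, cut at about 27% in these data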;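 further: 0% = DMSO wells and 100% = JAK Inhibitor I control wells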
# Ba/F3 V617F tox: lowers viability of Ba/F3 cells expressing EpoR and JAK2V617F; ATP luminescence; inhibition, % at 5.6 µM; 1.1% of 220,000 active;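 active means inhibition above the campaign mean plus 3 SD over all tested compounds, cut at about 24% in these data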;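 further: cytokine-independent growth of Ba/F3 cells driven by EpoR plus mutant JAK2; 0% = DMSO-treated cells and 100% = JAK inhibitor I control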
# KLF5 inh: kruppel-like factor 5 inhibition. AID 1700. DLD-1 KLF5 promoter-luciferase reporter, luminescence. inhibition, % at 5 µM. 0.23% of 290,000 active;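 active means inhibition above a per-plate limit of that plate's mean compound inhibition plus 3 SD, cut at about 60% in these data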;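 further: 0% = DMSO wells and 100% = LY294002 at 200 µM; higher means less KLF5 promoter-driven luciferase light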
# IEC-6 cytotox cf: IEC-6 cytotoxicity, confirmation assay; AID 1907; inhibition, % at 5 µM; 63% of 1,900 active; IEC-6 rat intestinal epithelial viability, luminescence; shares compounds with IEC-6 tox;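 further: 0% = vehicle and 100% = reference cytotoxic drug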
# Numbers without * were called inactive; u = inconclusive; x = no result shown. Compounds with a hit are over-represented: about 2.2% of the library has one in this group of screens. Unless noted, no stated cut-off is given here; in the data, active means inhibition above about 22%; inactive means the rest.
SMILES,IEC-6 tox,APP transl inh,aSyn 5UTR inh,BaF3 parental,Ba/F3 V617F tox,KLF5 inh,IEC-6 cytotox cf
CCc1nnc(NC(=O)c2ccc(OC)cc2)s1,35.7*,-128.7,21.0,6.5,-0.6,-33.7,2.5
COc1ccccc1C1CC(=O)Nc2cc(C)c(C)cc21 (configuration not stated),36.3*,x,62.8*,x,x,-11.2,5.9
CCOC(=O)c1[nH]c(C)c(C(=O)c2cc(F)ccc2F)c1C,87.7*,95.1*,73.9*,78.0*,63.0*,50.6,64.6*
N#CC1=C(N)Oc2cc(N)ccc2C1c1cccc(F)c1 (configuration not stated),51.0*,x,-137.5,x,x,37.7,41.7*
Cc1ccc(CN2CCCCC2C(=O)Nc2ccc(Oc3cccnc3)cc2)o1 (configuration not stated),38.4*,x,-58.3,x,x,26.9,36.7*
COc1ccc(C(=O)c2ccc(OC)cc2OC)cc1,25.2*,x,-30.6,-1.6,3.4,28.2,13.6
O=C(OCCN1CCCCC1)c1ccccc1Cl,7.5,7.4,7.6,3.8,-1.6,4.5,x
CC(C)(C)OC(=O)NCCCC[C@H](NC(=O)c1nc[nH]c1C(=O)N1CCN(C(=O)OC(C)(C)C)CC1)C(=O)OC(C)(C)C,9.1,-16.7,1.7,-6.3,3.7,-5.8,x
Cn1nc(-c2ccccc2)cc1NC(=O)c1cccs1,2.0,x,5.5,0.0,-3.7,-21.3,x
COCCCN1C(=O)C(=O)/C(=C(/O)c2ccc(C)cc2)C1/C=C/c1ccccc1 (configuration not stated),-1.3,19.3,-19.3,0.4,0.6,-14.6,x
Cc1cccc(C)c1NC(=O)Cn1cnc2c(=O)n(C)c(=O)n(C)c21,-3.4,4.3,18.4,1.2,-3.1,-12.4,x
COc1ccc(/C=N/Nc2cc(C)nc(-n3nc(C)cc3C)n2)cc1,5.6,-5.0,5.8,4.8,1.0,4.3,x
COc1ccc(C(=O)c2ccc(N(C)C)cc2)c(OC)c1,54.2*,78.1*,36.6,52.0*,49.7*,33.2,52.9*
CN(C)N=Nc1ccc(S(=O)(=O)/N=C(\O)c2ccccc2)cc1,1.8,x,-2.4,x,x,-30.6,x
O=c1/c(=C\c2cccn2-c2ccccc2)sc2nc3ccccc3n12,-3.2,-75.0,x,1.5,-2.5,-49.0,x
Nc1ccccc1NC1=CC(=O)CC(c2ccco2)C1 (configuration not stated),-0.8,-35.6,2.6,3.1,0.4,-2.0,x
COc1ccc(-n2nnnc2SCC(=O)Nc2cccc(O)c2)cc1,-3.8,x,-2.9,x,x,-35.1,x
O=C(Nc1ccc(N2CCN(C(=O)c3ccccc3)CC2)cc1)c1ccc2c(c1)OCO2,25.8*,-1.6,35.8,70.3*,71.5*,58.5,21.8
Cn1c2ccccc2c(=O)c2ccc(C#Cc3ccc(N)cc3)cc21,36.3*,x,-26.5,x,x,-44.1,33.4*
CCCCCCCCNc1ncnc2ccccc12,26.9*,19.5,-16.5,62.5*,69.7*,-2.7,13.4
O=C(CN(Cc1ccccc1Cl)C(=O)c1csnn1)NCc1ccccc1,4.4,x,-17.7,x,x,-6.3,x
COc1cc(-c2noc(C)c2-c2ccc3[nH]ccc3c2)cc(OC)c1OC,89.0*,x,-10.5,x,x,41.1,59.9*
CCc1cc2ccc(C)c(C)c2nc1SCC(=O)Nc1cc(C)on1,34.9*,x,30.0,x,x,0.0,31.6*
CCCCOC(=O)c1ccc(NC(C)=O)cc1,24.1*,-9.5,-5.7,3.7,4.6,-25.0,6.0
COc1ccnc(N=CNOCc2cccc(Cl)c2Cl)c1C#N,0.9,14.9,-60.7,5.7,-1.9,-16.1,x
SMILES,IEC-6 tox,APP transl inh,aSyn 5UTR inh,BaF3 parental,Ba/F3 V617F tox,KLF5 inh,IEC-6 cytotox cf
CCc1cc2c3c(c1)C1(C(=O)N3C(C)(C)CC2C)C(C#N)=C(N)N2C(=C1C#N)Nc1ccccc12 (configuration not stated),-3.6,-10.1,10.4,6.4,0.1,-31.1,x
CN(C)c1ccc(C(=O)c2ccccc2)cc1,4.6,-64.7,-119.0,7.2,4.5,-108.7,x
O=C(Nc1ccncc1)C1CCCN(S(=O)(=O)c2cccc3cccnc23)C1 (configuration not stated),55.6*,76.1*,26.7,70.0*,84.8*,47.4,46.4*
COc1ccc2cc(C#N)c(SCC(=O)N3CC(=O)Nc4ccccc43)nc2c1,0.2,x,-34.7,-3.9,-6.7,-38.4,x
COc1ccc(CNC(=O)Cc2ccc(NC(=O)C3=C(C)OCCS3)cc2)cc1,65.3*,x,-13.1,x,x,10.2,43.0*
C=CCN=c1scc(-c2ccc3c(c2)NC(=O)CO3)n1/N=C(\C)c1ccccn1,41.0*,51.6*,x,90.5*,100.4*,56.6,30.8*
CCO[C@@H]1OC(C(=O)Nc2ccccc2)=C[C@H](c2coc3ccccc3c2=O)[C@H]1CCCO,24.8*,4.0,u,-4.3,5.9,-21.9,4.9
CCCCNC(=S)NCC(c1ccccc1)c1c[nH]c2ccccc12 (configuration not stated),-1.9,x,-1.1,x,x,-34.4,x
O=C(NNC(=O)c1ccc[nH]1)c1cc(Cl)cc(Cl)c1,-6.7,x,-0.1,x,x,-18.4,x
Cc1noc(C)c1COc1cccc(C(=O)OCC(=O)N2CC(=O)Nc3ccccc32)c1,79.0*,92.8*,64.9*,2.7,4.1,17.2,43.2*
Oc1cccc(/C=N/NC(=S)NCCN2CCOCC2)c1O,-3.4,2.6,-7.1,0.4,-0.3,-25.6,x
CC[n+]1ccc(C)c2cc(P(=O)(c3ccccc3)c3ccccc3)ccc21,0.4,9.3,-9.4,1.6,-2.3,-44.4,x
Cc1ccc(C(=O)NC2CCCc3c2cnn3-c2ccc(F)cc2F)cn1 (configuration not stated),13.6,x,-5.3,x,x,48.2,x
O=C1CN(C(=O)c2cccc(Br)c2)c2ccccc2N1,37.7*,x,-84.6,x,x,4.3,10.5
O=C1CC(c2cccnc2)c2cc3c(cc2N1)OCCO3 (configuration not stated),7.2,-7.8,36.9,11.7,5.5,-1.6,x
COc1cccc(NC(=O)c2nc(S(C)(=O)=O)ncc2Cl)c1,100.4*,x,-25.8,x,x,29.8,17.3
Cc1cc(C(=O)CCC(=O)N2CCN(S(=O)(=O)c3ccccc3)CC2)c(C)s1,x,x,6.3,x,x,x,x
Cc1occc1C(=O)N/N=C/c1ccc(-c2ccccc2)cc1,27.5*,x,-29.1,x,x,-14.6,31.1*
CCN(CC)CCCNC(=O)c1cc2c(=O)n(CC)c3ccccc3c2s1,25.8*,x,-107.5,x,x,-13.1,10.6
CCC(=O)Nc1cccc(-c2cnc3ccccc3n2)c1,-0.3,-52.0,-122.3,5.3,2.6,-163.1,x
CCN1CCN(C(=O)C2CCN(c3nnc(-n4c(C)ccc4C)s3)CC2)CC1,2.0,x,-11.7,x,x,-22.6,x
Nc1ccccc1C(=O)NNC1=C(C(=O)C(F)(F)F)CCC1,34.3*,x,-277.8,2.6,-1.4,-28.5,5.0
CCn1nnnc1NCc1c(OC)ccc2ccccc12,-2.9,-8.8,6.3,1.5,-1.9,-12.8,x
Cc1ccc(C)c(C(=O)CSc2nc3ccccc3c(=O)[nH]2)c1,44.0*,-13.7,-3.7,8.4,-0.1,3.1,48.0*
